Laboratory results: the supplement of paper PMC4840960

Tested on: E18 rat cortical neuron-glia co-culture
Experiment: myelination (MBP fiber length per Olig2+ nucleus), % of 1 µM DAPT response (DMSO = 0) (% of DAPT); higher = more myelination, active = 50 or more
Settings: 5 µM; treatment time: 8 days (DIV5-DIV13)
Procedure, shortened: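 Four 10X fields in each of duplicate wells were analysed after cultures were fixed in 4 % paraformaldehyde and immunostained for MBP and Olig2, with DAPI as the nuclear counterstain. The cultures were papain-dissociated primary E18 rat cortical co-cultures at 20,000 cells/well on poly-d-lysine/laminin 96-well plates, dosed with library compounds at 1 or 5 µM in myelination medium from DIV5 to DIV13. The myelination readout was continuous straight MBP fiber length per Olig2+ nucleus, with 0.1 % DMSO set to 0 and a 1 µM positive control set to 100.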

myelination, inactive:
CN1CCN(CC/C=C2/c3ccccc3Sc3ccc(S(=O)(=O)N(C)C)cc32)CC1 [Thiothixene] 42.5, CN1CCN(c2c(F)cc3c(=O)c(C(=O)O)cn4c3c2SCC4)CC1 [Rufloxacin] -35.3, Cc1ccnc2c1NC(=O)c1cccnc1N2C1CC1 [Nevirapine] -6.68, O=C(O)COCCN1CCN(C(c2ccccc2)c2ccc(Cl)cc2)CC1 (configuration not stated) [Cetirizine] -4.35, Cc1cccc(Nc2ccncc2S(=O)(=O)NC(=O)NC(C)C)c1 [Torsemide] -4.35, Cc1ncc([N+](=O)[O-])n1CCO [Metronidazole] -10.1, CC(=O)[C@H]1CC[C@H]2[C@@H]3CCC4=CC(=O)CC[C@]4(C)[C@H]3CC[C@]12C [Progesterone] -38.4, CO[C@@]1(NC(=O)Cc2cccs2)C(=O)N2C(C(=O)O)=C(COC(N)=O)CS[C@@H]21 [Cefoxitin] -13.8, CC(=O)N1CCN(c2ccc(OCC3COC(Cn4ccnc4)(c4ccc(Cl)cc4Cl)O3)cc2)CC1 (configuration not stated) [Ketoconazole] -46.2, C#C[C@]1(OC(C)=O)CC[C@H]2[C@@H]3CCC4=CC(=O)CC[C@@H]4[C@H]3CC[C@@]21C [Norethisterone acetate] -6.86, NS(=O)(=O)c1cc2c(cc1Cl)N=CNS2(=O)=O [Chlorothiazide] 6.93, C[C@]12CCC(=O)C=C1CC[C@@H]1[C@@H]2C(=O)C[C@@]2(C)[C@H]1CC[C@]2(O)C(=O)CO [Cortisone] -10.5, CC1(C)S[C@@H]2[C@H](NC(=O)Cc3ccccc3)C(=O)N2[C@H]1C(=O)O [Penicillin G] 4.95, CN(C)CCC=C1c2ccccc2CCc2ccccc21 [Amitriptyline] 30.2, O=c1c(O[C@@H]2O[C@H](CO)[C@@H](O)[C@H](O)[C@H]2O)c(-c2ccc(O)c(O)c2)oc2cc(O)cc(O)c12 [Isoquercitrin] -11.7, CC1(C)S[C@@H]2[C@H](NC(=O)[C@H](N)c3ccc(O)cc3)C(=O)N2[C@H]1C(=O)O [Amoxicillin] -33.3, NC12CC3CC(CC(C3)C1)C2 [Amantadine] 0.678, Cc1[nH]c(=O)c(C#N)cc1-c1ccncc1 [Milrinone] -15.7, CCCC(=O)Nc1ccc(OCC(O)CNC(C)C)c(C(C)=O)c1 (configuration not stated) [Acebutolol] -32.5, O=C(NCCO[N+](=O)[O-])c1cccnc1 [Nicorandil] -1.77, CN(C)CCC(c1ccc(Cl)cc1)c1ccccn1 (configuration not stated) [Chlorpheniramine] -17.7, Nc1nc(N)nc(-c2cc(Cl)ccc2Cl)n1 [Irsogladine] -20.9, CC(=O)SCC(Cc1ccccc1)C(=O)NCC(=O)OCc1ccccc1 (configuration not stated) [Racecadotril] -8.19, CC(=O)Nc1ccc(CC(=O)O)cc1 [Actarit] -10.1, CCN(CC)CCNC(=O)c1cc(Cl)c(N)cc1OC [Metoclopramide] -2.72, CCOC(=O)C1=C(C)NC(C)=C(C(=O)OC)C1c1cccc(Cl)c1Cl (configuration not stated) [Felodipine] 8.21, CN1CCN(C2=Nc3cc(F)ccc3Cc3ccccc32)CC1 [Fluperlapine] -12.9
